For this test, the system named is MDA-MB-468 breast. Kind of test: NCI-60 one-dose screen, 48 h (100 = growth as untreated, 0 = no growth, -100 = all killed). The note with it: 10 µM unless noted.

Values joined by “and” are separate entries in the source; they are usually repeats but may differ in a detail not shown here. Equal values may be shown once. This is part of a sample that, as a whole, favours compounds with a hit. Of some 83,000 tested, about 20% had one in any assay.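 Interpretation: 100, growth as untreated; towards 0, rising growth inhibition; 0, no net growth; 0 to -100, cell death. Compounds scoring below 10 were considered active.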 Unmarked numbers belong to inactive results. Active and inactive are the calls of the source.

Take `CNC(=O)c1c(NC(=O)c2ccc(C(C)(C)C)cc2)sc2c(CN(C)C)c(O)ccc12`: the growth was -60.5% (active).
The figure for `Clc1cccc(CNc2c3ccccc3nc3ccccc23)c1` is -18.4% (active).
For the compound `CCOC(=O)[C@]1(Br)CC[C@@]1(Br)C(=O)OCC`, the growth is 44.9%.
As to `CC(C)NCC(O)c1ccc(O)c(O)c1` (stereo not given), the growth is 89.3% and 104% and 97.9%.
Turning to `CCN1CCN(C(=O)[C@]23CCC(C)(C)C[C@@H]2C2=CC[C@@H]4[C@@]5(C)CCC(=O)C(C)(C)[C@@H]5CC[C@@]4(C)[C@]2(C)CC3)CC1`, the growth is 30.5%.
With `NC(=O)c1cccc([C@@H]2O[C@H](CO)[C@@H](O)[C@H]2O)c1`, the growth was 87.7%.
For `CC(=O)N(O)CCCCCNC(=O)CCC(=O)N(O)CCCCCNC(=O)CCC(=O)N(O)CCCCCN(CCCCCCCCCC[P+](c1ccccc1)(c1ccccc1)c1ccccc1)CCCCCCCCCC[P+](c1ccccc1)(c1ccccc1)c1ccccc1`, the growth is -42.6% (active).
As to `C#Cc1nc(C2=C(C)C(OC(=O)CCC(=O)O)CC2)cs1` (stereo not given), the growth is 99.6%.
In the case of `CCC(=O)Oc1ccc2c(c1)CC[C@@H]1[C@@H]2CC[C@]2(C)C[C@H](OC(=O)CC)C[C@@H]12`, the growth was 47.9%.
In the case of `C=CCSc1nnc(COc2ccc3c(C)c(Cc4ccccc4)c(=O)oc3c2C)o1`, the growth was 113%.
Regarding `COc1ccc(/C=C/C(=O)c2ccc(-n3cc(CN4CCN(c5cc6c(cc5F)c(=O)c(C(=O)O)cn6C5CC5)CC4)nn3)cc2)cc1`, the growth was 26.3%.
As to `CCN(CC)CCNC(=O)c1ccc(-c2nc3ccc4[nH]ncc4c3c3c2CCCC3)cc1`, the growth is 17.4%.
The figure for `C[C@@H]1CC[C@@]2(OC1)O[C@H]1C[C@H]3[C@@H]4CC=C5C[C@@H](O[C@@H]6O[C@H](CO)[C@@H](O[C@@H]7O[C@@H](CO)[C@H](O)[C@H]7O)[C@H](O)[C@H]6O[C@@H]6O[C@@H](C)[C@H](O)[C@@H](O)[C@H]6O)CC[C@]5(C)[C@H]4CC[C@]3(C)[C@H]1[C@@H]2C` is -40.3% (active); for `S=c1[nH]ccn1-c1c(Cl)cccc1Cl` it is 110%.
As to `O=C(CCCn1c2c(sc3ccccc32)c(=O)n2nnc(-c3ccccc3)c12)NCCc1cnc[nH]1`, the growth is -91% (active).
As to `O=C(CCN1CCCC1)Nc1ccc2c(NCCc3ccccc3)c3ccccc3nc2c1`, the growth was -40.8% (active).
Turning to `COc1cc(/C=C/C(=O)c2cc(-c3ccc(C(F)(F)F)cc3)ccc2O)cc(OC)c1OC`, the growth was 57.9%.
Turning to `O=C(Nc1ccc2c(c1)OCCO2)C(=O)c1c[nH]c2ccccc12`, the growth is -0.365% (active).
Take `Cc1ccc(NSc2ccccc2[N+](=O)[O-])cc1`: the growth was 17.6%.
As to `COc1ccc(-c2ccc(-c3ccc(-c4ccc(C(=N)N)cc4)s3)s2)cc1OC`, the growth was -71.4% (active).
Turning to `Cc1c(O)cccc1O`, the growth was 117%.
Consider `COc1ccc(-c2nn(-c3ccccc3)cc2/C=C/C(=O)NNC(=O)Nc2ccc(C)cc2)cc1`, for which the growth is 102%.
Turning to `CC1(C)[C@@H](O)CC[C@]2(C)[C@H]3CC[C@@H]4[C@H]5[C@H](C(=O)/C=C/c6ccc(C(F)(F)F)cc6)CC[C@]5(CO)CC[C@@]4(C)[C@]3(C)CC[C@@H]12`, the growth was 61.9%.
For the compound `Cc1cc(=NO)cc(C)n1O`, the growth was 98.1%.
Turning to `O=C(/C=C/C12c3ccccc3C(c3ccccc31)C1C(=O)N(c3ccc(Cl)cc3)C(=O)C12)c1ccccn1` (stereo not given), the growth is -9.41% (active).
Turning to `COc1ccc(SC2c3ccc(O)cc3Oc3nc(N)c(C#N)c(N)c32)cc1` (stereo not given), the growth was 89.6%.
With `COc1cc(-c2nc(SCCC(C)C)nc(Nc3ccccc3)c2C#N)cc(OC)c1OC`, the growth was 112%.
In the case of `COc1ccc(OC)c(/C=C/c2nnc(Nc3ccccc3)o2)c1`, the growth was 103%.
Regarding `CC(CN)[C@@H]1CC[C@]2(CO)CC[C@]3(C)[C@H](CC[C@@H]4[C@@]5(C)CCC(NCCO)C(C)(C)[C@@H]5CC[C@]43C)[C@@H]12` (stereo not given in full), the growth is 11.8%.
Under `COc1cnc2c(c1)C(=O)c1c-2n(CCCN2CCNCC2)c(=O)c2cc(Cl)ccc12` stands 65.8%.
In the case of `OCC(CO)(CCl)CCl`, the growth was 107%.
The figure for `O=C1/C(=C/C=C/c2ccco2)SC(=S)N1c1ccccc1` is -9.4% (active); for `Cc1ccc(C)c2c(C)c(C(=O)Nc3cccc(-n4cccn4)c3)oc12` it is 27.8% [50 µM].
With `COc1cc(C2C3=C(COC3=O)N(CCO)c3cc4c(cc32)CCC4)cc(OC)c1OC` (stereo not given), the growth was 0.574% (active).
With `O=C1/C(=C/c2ccccc2Br)COc2ccc(O)c(O)c21`, the growth was 19.2%.
The figure for `O=C1[C@@H]2Cc3c([nH]c4ccccc34)[C@H](c3ccc(Br)cc3)N2C(=O)CN1C1CCN(Cc2c(Cl)cccc2Cl)CC1` is 95.9%; for `COc1ccc2nc3ccccc3c(NCCNCC(C)O)c2c1` (stereo not given) it is -24.6% (active); for `COc1cc(-c2nc3sccn3c2-c2ccnc(NCCNS(=O)(=O)c3ccc(Cl)cc3)n2)ccc1F` it is 29.7%.
For the compound `COc1ccc(-c2nc(/C=C3\C(=O)N(C)c4ccccc43)c3ccccn23)cc1`, the growth was 98.5%.
`C=CCn1c(SCC(=O)Nc2ccc(C(=O)/C=C/c3cc(OC)c(OC)c(OC)c3)cc2)nnc1-c1ccccc1`: the growth was 82%.
For the compound `CCc1ccc(C(=O)/C=C/C23c4ccccc4C(c4ccccc42)C2C(=O)NC(=O)C23)cc1` (stereo not given), the growth is -15.9% (active).
Under `O=C(CC(O)c1ccncc1)c1ccccc1` (stereo not given) stands -50.3% (active); under `Clc1ccccc1CNc1c2ccccc2nc2ccccc12`, -27.9% (active); under `O=C(Cc1ccc(F)c(Cl)c1)Nc1cc(C2(C(F)(F)F)CC2)nn1CC1CCCCC1`, -13.1% (active).
Consider `COc1ccc(C(=O)CCC(=O)O)cc1`, for which the growth was 48%.
The figure for `CCOc1nc(-c2ccccc2)cc2c(O)c(C(=O)N/N=C/c3ccc(O)cc3O)[nH]c(=O)c12` is 29.9%.
In the case of `COc1cc(-c2nccc3[nH]c(-c4ccc5cc[nH]c5c4)nc23)cc(OC)c1OC`, the growth was -36.7% (active).
For `COc1ccc(-n2c(SCc3n[nH]c(=S)o3)nc3ccc(Cl)cc3c2=O)cc1`, the growth was 82.6%.
For `S=c1cnc2ccccc2[nH]1`, the growth is 108%.
Take `COc1cc2c(c(OC)c1OC)C(=O)N[C@@H]1[C@@H](O)[C@@H](O)[C@H](O)C[C@@H]21`: the growth is 102%.
Regarding `CCCCn1c(=O)c2c(nc3n2CCCN3CCc2ccc(OCC(=O)NCCN(CC)CC)cc2)n(CCCC)c1=O`, the growth was 43.7%.
With `Cc1ccccc1CNc1ncnc2[nH]ncc12`, the growth was 87.7%.
Under `ClC(Cl)c1nc(-c2cccnc2)n2nc(-c3ccccc3)cc2n1` stands -29.7% (active); under `CN(CCC#N)c1ccc(/C=C(\C#N)c2cccc(C(F)(F)F)c2)cc1`, 23.4%; under `Cc1cc[n+](CCCCCCCCCC[n+]2ccc(C)cc2)cc1`, 6.78% (active).
On to `FC(F)(F)c1[nH]ncc1-c1nc2ccc3[nH]ncc3c2c2c1CCCC2`, for which the growth was 19.7%.
`COc1cccc(Nc2nc(NCCO)c3ccccc3n2)c1`: the growth was 75.7%.
Consider `OC1CSSC1Cn1cnc2c(Nc3ccc(F)c(Cl)c3)ncnc21` (stereo not given), for which the growth is 2.83% (active).
As to `O=C(/C=C/C=C/c1c(C2CC2)nc2ccccc2c1-c1ccc(F)cc1)c1cccs1`, the growth was 4.94% (active).
The figure for `Brc1cccc(-c2cc(-c3ccc4c(c3)OCCO4)[nH]n2)c1` is 2.79% [25 µM] (active); for `Cn1cc(-c2noc(C(=O)c3cn(C)c4ncc(Br)cc34)n2)c2ccccc21` it is 111%; for `C=C(C)[C@@H]1C[C@@H]2Cc3cc(F)ccc3N1O2` it is 104%.
In the case of `CCCCC/C=C/C(=O)CCc1ccc(O)c(OC)c1`, the growth was 65.8%.
With `O=C(c1ccc(-c2nc(CSc3nc4ccccc4s3)no2)cc1)N1CCSCC1`, the growth was 4.1% (active).
Regarding `CCOC(=O)c1ccc2nc(-c3c(C)nn(-c4ccccc4)c3N3CCOCC3)[nH]c2c1`, the growth was 105%.
Take `COc1ccc2cc(-c3cc(OC)c(OC)c(OC)c3)c(=O)oc2c1`: the growth is 46.5%.
Take `CCNC(=O)c1ccc2c(c1)nc(-c1ccc(Cl)cc1)n2-c1cc(C(C)(C)C)[nH]n1`: the growth was 32.8%.
Turning to `COc1cccc(C2C(C#N)=C(N)Oc3cc4c(cc32)OCO4)c1` (stereo not given), the growth was 2.26% (active).
Take `CCN(CC)CCNC(Cc1ccccc1)c1ccc(OCc2ccccc2)cc1` (stereo not given): the growth is 66.4%.
As for `N#Cc1nc(-c2ccccc2)oc1S(=O)(=O)N1CCOCC1`, the growth was 71.2%.
Under `NC(=N\N=C/c1ccc(O)cc1)/C(N)=N\N=C/c1ccc(O)cc1` stands 103%; under `NC(=O)c1c(NC(=O)c2cccs2)sc2c1CCC(=O)C2`, 65.2%; under `Nc1n[nH]c2ccc([C@@H]3Nc4c(F)cc5[nH]ncc5c4[C@H]4C5CCC(C5)[C@@H]34)cc12` (stereo not given in full), -4.88% (active).
For `COc1ccc(-c2cc(C(=O)Nc3nc4cc(C)c(C)cc4s3)nc3cc(-c4ccccc4)nn23)cc1OC`, the growth is 109%.
With `COc1ccc2nc3cc(Cl)ccc3c(N3CCN(c4ccnc(N5CCN(C)CC5)n4)CC3)c2c1`, the growth is -51.9% (active).
As to `Cc1sc2c(c1C)c(=O)nc1c(-c3nc(-c4ccccc4)cs3)n[nH]n12`, the growth was 116%.
Under `O=C1C(Cl)=C(Nc2ccc(S(=O)(=O)c3ccc(NC4=C(Cl)C(=O)c5ccccc5C4=O)cc3)cc2)C(=O)c2ccccc21` stands -60.1% (active); under `CN1CCN(c2ccc3nc4c(nc3c2C(F)(F)F)C(=O)c2ncccc2C4=O)CC1`, -62.4% (active).
Consider `C=CCNc1nc(NN2C(=O)c3cccc4cccc(c34)C2=O)nc(-n2cnc3ccccc32)n1`, for which the growth is 80.5%.
As to `CN1C2CCC1/C(=C\c1ccc(F)cc1)C(=O)/C2=C/c1ccc(F)cc1`, the growth is 28.8%.

The record behind these values is PubChem BioAssay (NCI).
